PubChem BioAssay (EPA / NIEHS)
Inconclusive results are not listed. Activity calls are given as the source filed them. The calls were made as follows, unless noted: active = hit-call score of the fitted dose curve at least 0.9, where 1 is the maximum; inactive = score below 0.9.

What was measured:
[1] = molecular target: Paired box protein Pax-6 (Homo sapiens) (UniProt P26367); experiment: ATG_Pax6_CIS: Attagene CIS-FACTORIAL HepG2 Assay for human Paired Box 6 (PAX6) (AID 2282956); conditions: HepG2 CIS-FACTORIAL PAX6 reporter transcription, RNA readout; actives raise or lower the signal
Paired box protein Pax-6 (Homo sapiens), sequence (P26367 whole entry, looked up): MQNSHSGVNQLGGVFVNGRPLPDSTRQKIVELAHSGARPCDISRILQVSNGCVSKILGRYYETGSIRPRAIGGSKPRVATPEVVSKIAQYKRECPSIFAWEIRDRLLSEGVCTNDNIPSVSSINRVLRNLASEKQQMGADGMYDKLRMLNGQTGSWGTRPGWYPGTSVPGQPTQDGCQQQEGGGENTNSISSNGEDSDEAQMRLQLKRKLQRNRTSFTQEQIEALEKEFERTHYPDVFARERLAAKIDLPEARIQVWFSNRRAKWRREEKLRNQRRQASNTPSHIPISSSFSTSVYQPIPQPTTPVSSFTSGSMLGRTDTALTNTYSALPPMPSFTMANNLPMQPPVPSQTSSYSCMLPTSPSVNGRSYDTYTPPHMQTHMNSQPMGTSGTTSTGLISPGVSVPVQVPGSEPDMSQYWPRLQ
Summary of the method: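 HepG2 cells transiently transfected with cis-promoter-driven multiplexed reporter units sensing endogenous transcription factor activity; 24 h chemical exposure. Reporter mRNA quantified by RT-PCR, 6-FAM labelling, HpaI digestion and capillary electrophoresis; bidirectional fit versus DMSO baseline.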

[2] = ATG_PXRE_CIS: Attagene CIS-FACTORIAL HepG2 Assay for human Pregnane X Receptor Element (PXRE) (AID 2282957); conditions: HepG2 Attagene CIS-FACTORIAL PXRE reporter, mRNA; actives raise or lower the signal
Summary of the method: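 HepG2 cells transiently transfected with cis-regulated multiple reporter transcription units; endogenous factor activity measured as reporter mRNA 24 h after dosing. RT-PCR, fluorescent primer extension, HpaI digestion, capillary electrophoresis; bidirectional fit versus DMSO baseline.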

[3] = ATG_PPRE_CIS: Attagene CIS-FACTORIAL HepG2 Assay for human Peroxisome Proliferator-activated Response Element (PPRE) (AID 2282958); conditions: HepG2 PPRE cis-element reporter, Attagene transcription factor profiling; actives raise or lower the signal
Summary of the method: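 Multiplexed reporter transcription units under cis-regulatory promoters were transfected into HepG2 cells to capture endogenous factor activity. A 24 h incubation preceded RNA isolation and fluorescent RT-PCR fragment analysis.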

[4] = ATG_RORE_CIS: Attagene CIS-FACTORIAL HepG2 Assay for human RAR-related Orphan Receptor Element (RORE) (AID 2282959); conditions: HepG2 Attagene cis-factorial RORE reporter, mRNA; actives raise or lower the signal
Summary of the method: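 Fluorescence intensity of reporter-specific cDNA fragments, separated by capillary electrophoresis, gives the signal. Source: HepG2 liver cells transiently transfected with cis-element reporters and exposed 24 h; DMSO-normalized bidirectional fit.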

[5] = ATG_Sox_CIS: Attagene CIS-FACTORIAL HepG2 Assay for human SRY-box transcription factor (SOX) (AID 2282960); conditions: HepG2 Attagene cis-factorial SOX reporter, mRNA; actives raise or lower the signal
Summary of the method: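 After 24 h of chemical treatment, transfected HepG2 reporter cells are lysed for total RNA. Transcript levels come from RT-PCR with labelled primer extension and capillary electrophoresis, analysed bidirectionally versus DMSO.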

[6] = molecular target: Transcription factor Sp1 (Homo sapiens) (UniProt P08047); experiment: ATG_Sp1_CIS: Attagene CIS-FACTORIAL HepG2 Assay for human Specificity Protein 1 (Sp1) (AID 2282961); conditions: HepG2 Sp1 cis-reporter transcription, actives raise or lower the signal
Transcription factor Sp1 (Homo sapiens), sequence (P08047 whole entry, looked up): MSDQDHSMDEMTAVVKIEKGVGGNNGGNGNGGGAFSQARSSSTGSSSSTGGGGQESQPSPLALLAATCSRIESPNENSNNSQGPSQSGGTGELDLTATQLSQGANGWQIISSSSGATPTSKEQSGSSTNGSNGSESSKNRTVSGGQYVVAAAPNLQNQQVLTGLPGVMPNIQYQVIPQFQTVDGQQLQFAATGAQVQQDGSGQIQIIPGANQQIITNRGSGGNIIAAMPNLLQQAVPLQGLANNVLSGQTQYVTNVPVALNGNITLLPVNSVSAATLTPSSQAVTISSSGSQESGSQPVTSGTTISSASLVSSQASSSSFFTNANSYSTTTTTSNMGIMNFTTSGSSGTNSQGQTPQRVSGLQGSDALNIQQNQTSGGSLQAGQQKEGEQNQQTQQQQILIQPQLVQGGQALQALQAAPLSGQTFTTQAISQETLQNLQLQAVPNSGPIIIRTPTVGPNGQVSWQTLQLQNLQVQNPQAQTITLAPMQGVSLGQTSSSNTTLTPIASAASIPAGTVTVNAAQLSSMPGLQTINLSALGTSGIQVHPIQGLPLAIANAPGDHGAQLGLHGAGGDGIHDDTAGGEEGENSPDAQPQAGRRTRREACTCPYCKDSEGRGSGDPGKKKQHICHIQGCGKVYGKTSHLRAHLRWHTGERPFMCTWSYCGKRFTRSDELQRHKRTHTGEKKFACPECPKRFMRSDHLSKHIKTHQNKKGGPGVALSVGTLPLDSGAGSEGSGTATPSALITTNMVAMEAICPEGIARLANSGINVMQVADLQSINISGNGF
Summary of the method: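 Sp1-driven reporter mRNA, read as capillary electrophoresis fluorescence after RT-PCR, in transiently transfected HepG2 cells dosed for 24 h; signal change in either direction relative to DMSO.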

[7] = ATG_SREBP_CIS: Attagene CIS-FACTORIAL HepG2 Assay for human Sterol Regulatory Element Binding (SREBP) (AID 2282962); conditions: HepG2 Attagene cis-factorial SREBP reporter, mRNA; actives raise or lower the signal
Summary of the method: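 HepG2 cells transiently transfected with multiplexed cis-promoter reporter units sensing endogenous transcription factors; reporter mRNA measured 24 h after dosing by RT-PCR, 6-FAM labeling, HpaI digestion and capillary electrophoresis. Bidirectional fit versus DMSO.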

[8] = molecular target: Signal transducer and activator of transcription 3 (Homo sapiens) (UniProt P40763); experiment: ATG_STAT3_CIS: Attagene CIS-FACTORIAL HepG2 Assay for human Signal Transducer and Activator of Transcription 3 (STAT3) (AID 2282963); conditions: HepG2, Attagene cis-factorial STAT3 reporter transcription; actives raise or lower the signal
Signal transducer and activator of transcription 3 (Homo sapiens), sequence (P40763 whole entry, looked up): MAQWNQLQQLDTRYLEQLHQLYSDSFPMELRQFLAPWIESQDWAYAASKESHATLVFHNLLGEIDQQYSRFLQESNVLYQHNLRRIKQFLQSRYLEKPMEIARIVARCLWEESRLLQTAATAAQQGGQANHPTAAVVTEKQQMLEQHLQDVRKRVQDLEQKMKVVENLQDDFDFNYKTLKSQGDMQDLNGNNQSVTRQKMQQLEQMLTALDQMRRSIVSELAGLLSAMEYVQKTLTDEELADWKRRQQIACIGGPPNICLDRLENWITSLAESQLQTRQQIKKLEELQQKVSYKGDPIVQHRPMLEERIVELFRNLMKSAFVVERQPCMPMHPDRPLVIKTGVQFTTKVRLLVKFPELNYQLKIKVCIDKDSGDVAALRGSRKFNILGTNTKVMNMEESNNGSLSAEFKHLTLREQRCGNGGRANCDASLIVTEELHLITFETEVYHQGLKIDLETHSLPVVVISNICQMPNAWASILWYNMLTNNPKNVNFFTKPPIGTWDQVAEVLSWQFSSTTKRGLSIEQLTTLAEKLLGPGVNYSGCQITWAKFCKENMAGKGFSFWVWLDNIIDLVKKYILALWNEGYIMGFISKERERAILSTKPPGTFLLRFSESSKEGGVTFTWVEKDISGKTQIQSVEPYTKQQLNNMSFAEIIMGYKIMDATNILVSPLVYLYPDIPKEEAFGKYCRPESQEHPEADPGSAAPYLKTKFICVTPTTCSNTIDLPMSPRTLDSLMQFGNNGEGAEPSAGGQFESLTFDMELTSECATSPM
Summary of the method: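 HepG2 cells transiently transfected with cis-element-driven multiple reporter transcription units; after 24 h chemical exposure, reporter mRNA measured by RT-PCR, 6-FAM primer-extension labelling, HpaI digestion and capillary electrophoresis. Bidirectional fitting versus DMSO baseline.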

[9] = ATG_TA_CIS: Attagene CIS-FACTORIAL HepG2 Assay for human TA Basal Promoter (AID 2282964); conditions: HepG2 Attagene CIS-factorial TA basal promoter reporter; actives raise or lower the signal
Summary of the method: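 Transient MRTU transfection of HepG2 preceded 24 h compound exposure. Reporter mRNA levels were then read by RT-PCR with capillary electrophoresis, and this background-control endpoint was fitted bidirectionally to DMSO.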

[10] = ATG_TCF_b_cat_CIS: Attagene CIS-FACTORIAL HepG2 Assay for human T-Cell-Factor with beta-catenin (TCF/b-cat) (AID 2282965); conditions: HepG2 TCF/beta-catenin cis-reporter transcription, actives raise or lower the signal
Summary of the method: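 Using capillary electrophoresis as the read-out, labelled reporter cDNA fragments from transiently transfected HepG2 were sized and quantified. Exposure lasted 24 hours; activity in either direction was referenced to DMSO.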

[11] = ATG_TAL_CIS: Attagene CIS-FACTORIAL HepG2 Assay for human TAL Basal Promoter (AID 2282966); conditions: HepG2 Attagene cis-factorial TAL promoter reporter; actives raise or lower the signal;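 also: background control endpoint measuring basal TAL promoter reporter mRNA not a specific factor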
Summary of the method: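 HepG2 cells were transiently transfected with promoter-driven multiplexed reporter units and dosed for 24 h. Reporter mRNA was measured by RT-PCR with capillary electrophoresis fluorescence; bidirectional fits used DMSO as baseline, serving as a background control.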

[12] = ATG_TGFb_CIS: Attagene CIS-FACTORIAL HepG2 Assay for human Transforming Growth Factor (TGF) (AID 2282967); conditions: HepG2 Attagene CIS TGFb reporter, mRNA transcription; actives raise or lower the signal
Summary of the method: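 After a 24-hour incubation with compound, transfected HepG2 cells were lysed for RNA; reporter cDNA was amplified, fluorescently end-labeled and separated by CE. DMSO served as baseline for bidirectional fits.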

[13] = ATG_VDRE_CIS: Attagene CIS-FACTORIAL HepG2 Assay for human Vitamin D Receptor Element (VDRE) (AID 2282968); conditions: HepG2 VDRE cis-reporter transcription, actives raise or lower the signal
Summary of the method: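 HepG2 cells transiently transfected with cis-element reporter units, dosed 24 h; reporter mRNA measured by RT-PCR, 6-FAM labeling, HpaI digestion and capillary electrophoresis. Activity fitted bidirectionally against DMSO baseline.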

[14] = molecular target: Estrogen receptor (Homo sapiens) (UniProt P03372); experiment: ATG_ERa_TRANS: Attagene TRANS-FACTORIAL HepG2 Assay for human Estrogen Receptor alpha (ERa) (AID 2282970; active = hit-call score of the fitted dose curve at least 0.9, where 1 is the maximum); conditions: HepG2 Attagene TRANS ERa GAL4 reporter, mRNA
Estrogen receptor (Homo sapiens), sequence (P03372 whole entry, looked up, the tested form may be a part): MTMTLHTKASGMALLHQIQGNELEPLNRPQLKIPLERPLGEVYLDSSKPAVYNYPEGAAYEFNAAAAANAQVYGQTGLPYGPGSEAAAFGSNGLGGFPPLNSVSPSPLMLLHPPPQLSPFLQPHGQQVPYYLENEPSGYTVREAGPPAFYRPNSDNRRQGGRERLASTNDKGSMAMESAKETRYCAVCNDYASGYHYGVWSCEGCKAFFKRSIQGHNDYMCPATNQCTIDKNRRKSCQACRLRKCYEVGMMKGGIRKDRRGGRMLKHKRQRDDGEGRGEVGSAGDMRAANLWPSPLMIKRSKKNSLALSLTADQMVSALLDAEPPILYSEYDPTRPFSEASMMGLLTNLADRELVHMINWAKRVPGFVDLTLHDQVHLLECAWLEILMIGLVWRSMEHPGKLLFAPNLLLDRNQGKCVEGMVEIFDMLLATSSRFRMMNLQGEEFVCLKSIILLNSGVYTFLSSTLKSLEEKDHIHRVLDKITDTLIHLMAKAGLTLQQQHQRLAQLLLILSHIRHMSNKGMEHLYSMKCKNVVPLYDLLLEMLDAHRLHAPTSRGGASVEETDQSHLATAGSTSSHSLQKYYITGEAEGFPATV
Summary of the method: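 HepG2 cells transiently transfected with multiplexed GAL4-UAS reporter units; ERa activity read via exogenous chimeric NR-Gal4 protein. After 24 hour compound exposure, reporter mRNA measured by RT-PCR with 6-FAM labelling and capillary electrophoresis; gain-of-signal fitted relative to DMSO.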

[15] = molecular target: X-box-binding protein 1 (Homo sapiens) (UniProt P17861); experiment: ATG_Xbp1_CIS: Attagene CIS-FACTORIAL HepG2 Assay for human X-box Binding Protein 1 (XBP1) (AID 2282972); conditions: HepG2 XBP1 cis-element reporter, Attagene multiplex; actives raise or lower the signal
X-box-binding protein 1 (Homo sapiens), sequence (P17861 whole entry, looked up): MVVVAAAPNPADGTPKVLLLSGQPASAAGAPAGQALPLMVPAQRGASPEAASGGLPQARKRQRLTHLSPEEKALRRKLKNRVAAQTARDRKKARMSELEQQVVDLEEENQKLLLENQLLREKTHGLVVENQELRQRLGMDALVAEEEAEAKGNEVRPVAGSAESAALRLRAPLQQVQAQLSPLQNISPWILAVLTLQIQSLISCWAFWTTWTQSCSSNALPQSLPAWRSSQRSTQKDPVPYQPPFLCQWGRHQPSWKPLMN
Summary of the method: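 HepG2 cells transiently transfected with multiple cis-element reporter units report endogenous TF activity; 24 h exposure, then reporter mRNA measured by RT-PCR, 6-FAM labelling, HpaI digestion and capillary electrophoresis. Bidirectional fitting versus DMSO.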

[16] = molecular target: Steroid hormone receptor ERR1 (Homo sapiens) (UniProt P11474); experiment: ATG_ERRa_TRANS: Attagene TRANS-FACTORIAL HepG2 Assay for human Estrogen-Related Receptor alpha (ERRa) (AID 2282971; active = hit-call score of the fitted dose curve at least 0.9, where 1 is the maximum); conditions: HepG2 Attagene TRANS reporter, ERRa transactivation
Steroid hormone receptor ERR1 (Homo sapiens), sequence (P11474 whole entry, looked up, the tested form may be a part): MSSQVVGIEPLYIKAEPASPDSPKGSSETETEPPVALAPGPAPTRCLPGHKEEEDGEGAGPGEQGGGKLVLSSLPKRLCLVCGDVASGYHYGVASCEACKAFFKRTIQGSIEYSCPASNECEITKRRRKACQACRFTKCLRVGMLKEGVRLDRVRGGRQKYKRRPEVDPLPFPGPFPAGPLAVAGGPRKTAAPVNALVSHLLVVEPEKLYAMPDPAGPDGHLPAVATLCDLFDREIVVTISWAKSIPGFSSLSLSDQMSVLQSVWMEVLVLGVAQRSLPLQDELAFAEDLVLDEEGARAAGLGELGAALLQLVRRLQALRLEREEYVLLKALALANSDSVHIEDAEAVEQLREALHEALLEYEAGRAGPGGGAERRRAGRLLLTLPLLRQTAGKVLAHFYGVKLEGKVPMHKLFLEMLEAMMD
Summary of the method: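 HepG2 cells transiently transfected with multiplexed GAL4-UAS reporter units reading chimeric ERRa-Gal4 activity; 24 h compound exposure. Reporter mRNA measured by RT-PCR, 6-FAM labelling, HpaI digest and capillary electrophoresis; gain of signal fitted versus DMSO baseline.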

[17] = ATG_M_19_TRANS: Attagene TRANS-FACTORIAL HepG2 Assay for M19 Transcription Factor (Internal Marker) (AID 2282974; active = hit-call score of the fitted dose curve at least 0.9, where 1 is the maximum); conditions: HepG2 Attagene TRANS-FACTORIAL M19 internal marker reporter
Summary of the method: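 Measured here: internal-marker reporter transcript from HepG2 cells transfected with MRTUs, harvested at 24 h. cDNA PCR products were 6-FAM labelled by primer extension, cut with HpaI for 2 h at 37 C, and resolved by CE.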

[18] = ATG_GAL4_TRANS: Attagene TRANS-FACTORIAL HepG2 Assay for GAL4 (Internal Marker) (AID 2282976; active = hit-call score of the fitted dose curve at least 0.9, where 1 is the maximum); conditions: HepG2 Attagene TRANS GAL4 internal marker reporter
Summary of the method: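 HepG2 cells transiently transfected with multiplexed GAL4-UAS reporter constructs were dosed for 24 h. Reporter mRNA was measured by RT-PCR, 6-FAM primer extension, HpaI digestion and capillary electrophoresis, and gain of signal was fitted relative to DMSO.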

[19] = molecular target: Nuclear receptor subfamily 1 group I member 3 (Homo sapiens) (UniProt Q14994); experiment: ATG_CAR_TRANS: Attagene TRANS-FACTORIAL HepG2 Assay for human Constitutive Androstane Receptor (CAR) (AID 2282969; active = hit-call score of the fitted dose curve at least 0.9, where 1 is the maximum;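 also: activators raise reporter mRNA above DMSO so AC50 marks induction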); conditions: HepG2 Attagene TRANS-FACTORIAL CAR reporter
Nuclear receptor subfamily 1 group I member 3 (Homo sapiens), sequence (Q14994 whole entry, looked up, the tested form may be a part): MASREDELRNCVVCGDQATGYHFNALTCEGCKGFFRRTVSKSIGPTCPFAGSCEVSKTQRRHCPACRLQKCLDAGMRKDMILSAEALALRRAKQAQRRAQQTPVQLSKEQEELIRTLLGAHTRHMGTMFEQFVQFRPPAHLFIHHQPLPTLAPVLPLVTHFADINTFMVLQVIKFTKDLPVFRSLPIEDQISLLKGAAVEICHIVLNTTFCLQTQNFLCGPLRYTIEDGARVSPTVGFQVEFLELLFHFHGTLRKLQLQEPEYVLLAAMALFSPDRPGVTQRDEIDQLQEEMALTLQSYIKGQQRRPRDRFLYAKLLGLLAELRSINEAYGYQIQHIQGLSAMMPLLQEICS
Summary of the method: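 HepG2 cells transiently transfected with multiplexed GAL4-UAS reporter units expressing chimeric NR-Gal4 proteins; compound exposure 24 h. Reporter mRNA measured by RT-PCR, 6-FAM labelling, HpaI digestion and capillary electrophoresis; gain-of-signal fitted against DMSO baseline.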

Measured: AC50

CC(=O)[C@H]1CC[C@H]2[C@@H]3CC=C4C[C@@H](O)CC[C@]4(C)[C@H]3CC[C@]12C
active: [2] 3.37 µM | [10] 52.8 µM | [13] 22.6 µM | [14] 1.32 µM
not listed: [16] | [17] | [18] | [19]
inactive: all other assays above

CC1(C)C(=O)N(Br)C(=O)N1Cl
active: [2] 67.5 µM
not listed: [14] | [19]
inactive: all other assays above

NC(=O)NC1NC(=O)NC1=O (configuration not stated)
not listed: [14] | [16] | [17]
inactive: all other assays above

BrC1CCC(Br)C(Br)CCC(Br)C(Br)CCC1Br (configuration not stated)
active: [1] 20.5 µM | [2] 0.95 µM | [6] 87 µM | [7] 53.7 µM | [13] 2.52 µM | [15] 45.5 µM
not listed: [18] | [19]
inactive: all other assays above

O=Cc1ccc(Cl)c([N+](=O)[O-])c1
inactive: [3] | [4] | [8] | [9] | [11] | [12] | [14]
active: [1] 91.2 µM | [2] 67.5 µM | [5] 109 µM | [6] 146 µM | [7] 137 µM | [10] 65.1 µM | [13] 100 µM

CCCCCC(CO)CCC (configuration not stated)
not listed: [14] | [16] | [18] | [19]
inactive: all other assays above

Cc1c(Cl)c(=O)oc2cc(O)ccc12
active: [2] 70.3 µM | [6] 26.8 µM | [7] 120 µM | [13] 149 µM
not listed: [14] | [16]
inactive: all other assays above

O=P(c1ccccc1)(c1ccccc1)c1ccccc1
active: [2] 5.59 µM | [13] 13.1 µM
not listed: [15] | [16] | [17] | [18]
inactive: all other assays above

CCCCC/C=C/C=C/C=O
active: [1] 100 µM | [2] 26.6 µM
not listed: [14] | [16] | [17]
inactive: all other assays above
